# ± gives the standard deviation of the averaged measurements.
# Key:
# Experiment in all cases: odor-evoked OSN spike response (post minus pre-stimulus); higher = stronger neuronal excitation
# Details in all cases: odor dilution: 10^-4
# [1] = tested on: Drosophila ezoana antennal basiconic sensillum ab1
# Method in brief: (§1)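 The response is the change in spike frequency between pre-stimulus and post-stimulus windows, averaged over replicate sensilla. Both windows lasted 1 second, and spikes were counted with Auto Spike software. Single sensillum recordings used a tungsten electrode at the base of antennal basiconic sensilla on restrained adult flies, with up to 3 sensilla per fly, and odorant at 10^−4 in mineral oil or DMSO (10 µl on filter paper) was delivered as a 500 ms pulse into a charcoal-filtered, humidified 1.5 l min^−1 air stream.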
# [2] = tested on: Drosophila ezoana antennal basiconic sensillum ab3
# Method in brief: as §1
# [3] = tested on: Drosophila virilis antennal basiconic sensillum AB2
# Method in brief: as §1
smiles,measurement,setting,value
CC(C)=O [acetone],odor-evoked OSN spike response,[1],67.1 ± 24 spikes/s
same,odor-evoked OSN spike response,[2],63.3 ± 28 spikes/s
same,odor-evoked OSN spike response,[3],53.7 ± 24 spikes/s

# Source: the supplement of paper PMC10477191
